Test system: Vero E6 infected with SARS-CoV-2
Experiment: inhibition of SARS-CoV-2 cytopathic effect; higher = more antiviral protection, active = above 15
Details: 48 h

Measured: inhibition of SARS-CoV-2 cytopathic effect

Cn1cnc([N+](=O)[O-])c1Sc1ncnc2[nH]cnc12 [azathioprine]
inactive: 1 nM -3.67% | 8.33 nM 2.21% | 100 nM 2.74% | 833.33 nM 3.46% | 10000 nM -3.46%

Nc1nc(=O)n([C@H]2C[C@H](O)[C@@H](CO)O2)cc1F [fdcyd]
inactive: 1 nM 0.4% | 8.33 nM 0.55% | 100 nM -0.04% | 833.33 nM 8.53% | 10000 nM -2.15%

COc1ccccc1N1CCN(CCN2C(=O)c3ccccc3C(C)(C)C2=O)CC1
inactive: 1 nM 0.16% | 8.33 nM -2.9% | 100 nM 2.69% | 833.33 nM -0.3% | 10000 nM 0.21%

N#CC(c1ccc(Cl)cc1)c1c(Cl)cc(-n2ncc(=O)[nH]c2=O)cc1Cl (stereo not given) [diclazuril]
inactive: 1 nM -4.3% | 8.33 nM -0.75% | 100 nM 0.27% | 833.33 nM 1.84% | 10000 nM 0.73%

CN1C(C(=O)Nc2ccccn2)=C(O)c2ccccc2S1(=O)=O [piroxicam]
inactive: 1 nM 0.3% | 8.33 nM -0.73% | 100 nM 0.15% | 833.33 nM 0.8% | 10000 nM 1.41%

Cc1c(O)c(=O)ccn1C [deferiprone]
inactive: 1 nM 0.05% | 8.33 nM 0.64% | 100 nM 1.45% | 833.33 nM 3.35% | 10000 nM 0.91%

CC(C[N+](C)(C)C)OC(N)=O (stereo not given) [bethanechol]
inactive: 1 nM -5.4% | 8.33 nM 2.96% | 100 nM -4.87% | 833.33 nM -5.89% | 10000 nM -6.25%

C[C@H](CS)C(=O)N1CCC[C@H]1C(=O)O [captopril]
inactive: 1 nM -1.79% | 8.33 nM 0.97% | 100 nM -2.39% | 833.33 nM -1.5% | 10000 nM -0.97%

CN1[C@@H]2C[C@@H](OC(=O)[C@H](CO)c3ccccc3)C[C@H]1[C@@H]1O[C@@H]12
inactive: 1 nM 1.79% | 8.33 nM 1.73% | 100 nM 1.2% | 833.33 nM 1.41% | 10000 nM 0.06%

O=C(NCC1CCCCN1)c1cc(OCC(F)(F)F)ccc1OCC(F)(F)F (stereo not given) [flecainide]
inactive: 1 nM -1.39% | 8.33 nM 1.45% | 100 nM -0.28% | 833.33 nM 3.98% | 10000 nM -3.89%

CCCCCC(=O)O[C@]1(C(C)=O)CC[C@H]2[C@@H]3CCC4=CC(=O)CC[C@]4(C)[C@H]3CC[C@@]21C [17-hydroxyprogesterone-caproate]
inactive: 1 nM -1.12% | 8.33 nM 1.14% | 100 nM 1.12% | 833.33 nM 1.58% | 10000 nM 5.84%

Cc1ncc([N+](=O)[O-])n1CC(O)CCl (stereo not given) [ornidazole]
inactive: 1 nM -2.81% | 8.33 nM 0.99% | 100 nM 1.14% | 833.33 nM -1.29% | 10000 nM 1.51%

O=S(=O)(c1ccccc1)c1cnc2c(N3CCNCC3)cccc2c1
inactive: 1 nM -2.8% | 8.33 nM -0.02% | 100 nM -3.01% | 833.33 nM 0.98% | 10000 nM 1.43%

CCN1CCCC1CNC(=O)c1cc(S(N)(=O)=O)ccc1OC (stereo not given) [sulpiride]
inactive: 1 nM 0.06% | 8.33 nM -1.14% | 100 nM 0.7% | 833.33 nM 1.07% | 10000 nM 0.685%

N#Cc1cccc(-c2nc(-c3cccnc3)no2)c1
inactive: 1 nM -1.62% | 8.33 nM 0.72% | 100 nM -0.15% | 833.33 nM -1.08% | 10000 nM 2.85%

CCCc1nc(C)c2c(=O)nc(-c3cc(S(=O)(=O)N4CCN(CC)CC4)ccc3OCC)[nH]n12 [vardenafil]
inactive: 1 nM -1.45% | 8.33 nM -1.02% | 100 nM 0.46% | 833.33 nM -0.81% | 10000 nM 1.4%

Cn1cccc1/C=C1\C(=O)NC(=O)c2ccccc21
inactive: 1 nM 2.55% | 8.33 nM -0.08% | 100 nM -1.24% | 833.33 nM -2.42% | 10000 nM 5%

CNCCC=C1c2ccccc2CCc2ccccc21 [nortriptyline]
inactive: 1 nM 1.29% | 8.33 nM -0.85% | 100 nM 0.56% | 833.33 nM 1.26% | 10000 nM -4.8%

NCC1(CC(=O)O)CCCCC1 [gabapentin]
inactive: 1 nM -2.49% | 8.33 nM 2.99% | 100 nM -2.14% | 833.33 nM 0.15% | 10000 nM 2.27%

CCC(=O)[C@@]1(C)[C@H](C)C[C@H]2[C@@H]3CCC4=CC(=O)C=C[C@]4(C)[C@H]3[C@@H](O)C[C@@]21C [rimexolone]
inactive: 1 nM -1.78% | 8.33 nM -0.66% | 100 nM -2.92% | 833.33 nM 0.22% | 10000 nM -2.54%

CC(C)c1ccc(CC(=O)N2CCC[C@@H](c3cccc(OC(C)(C)C(=O)O)c3)C2)cc1
inactive: 1 nM 0.54% | 8.33 nM 0.54% | 100 nM -0.36% | 833.33 nM 1.87% | 10000 nM -0.15%

C#Cc1cnc2nc(O)n(C(CC)CC)c2n1 [tirasemtiv]
inactive: 1 nM 1.57% | 8.33 nM -0.65% | 100 nM 1.78% | 833.33 nM 2.57% | 10000 nM -1.21%

CC(C)(C)C(=O)OCOP(=O)(COCCn1cnc2c(N)ncnc21)OCOC(=O)C(C)(C)C [adefovir-dipivoxil]
inactive: 1 nM 2.79% | 8.33 nM 1.23% | 100 nM -0.37% | 833.33 nM -2.27% | 10000 nM -3.69%

CC[N+](C)(CC)CCOC(=O)C1c2ccccc2Oc2ccccc21 [methantheline]
inactive: 1 nM 7.35% | 8.33 nM 3.87% | 100 nM 1.9% | 833.33 nM -0.21% | 10000 nM 3.41%

CCC[N+]12[C@H](O)[C@@H](CC)[C@@H]3C[C@H]1[C@@H]1N(C)c4ccccc4[C@]14C[C@H]2[C@@H]3[C@H]4O [neo-gilurytmal]
inactive: 1 nM -1.96% | 8.33 nM -1.28% | 100 nM 0.64% | 833.33 nM 1.4% | 10000 nM -3.83%

C[C@H](C[C@H](N)C(=O)O)C(=O)O
inactive: 1 nM -1.19% | 8.33 nM -0.93% | 100 nM -1.73% | 833.33 nM -0.6% | 10000 nM -0.35%

O=C1CCCC(=O)C1C(=O)c1ccc(C(F)(F)F)cc1[N+](=O)[O-] [nitisinone]
inactive: 1 nM 0.39% | 8.33 nM 0.93% | 100 nM -0.21% | 833.33 nM 0.01% | 10000 nM -1.34%

CC(C)N(CCC(=O)c1ccc2ccccc2c1)Cc1ccccc1
inactive: 1 nM 0.32% | 8.33 nM -1.41% | 100 nM 1.13% | 833.33 nM 3.16% | 10000 nM 3.92%

C1CCN2C[C@@H]3C[C@@H](CN4CCCC[C@@H]34)[C@H]2C1 [sparteine-sulfate]
inactive: 1 nM 0.15% | 8.33 nM 4.17% | 100 nM 3.05% | 833.33 nM 1.05% | 10000 nM -2.55%

O=C(NOCCO)c1ccc2cncn2c1Nc1ccc(I)cc1F
inactive: 1 nM -1.68% | 8.33 nM -5.37% | 100 nM -12.8% | 833.33 nM -14.4% | 10000 nM -13.2%

COC(=O)c1ccc2c(c1)nc(NC(=O)c1ccccc1)n2CCCc1ccccc1
inactive: 1 nM -0.52% | 8.33 nM -1.27% | 100 nM -1.28% | 833.33 nM -5.07% | 10000 nM -1.86%

C#CC1(OCC(O)CN2CCN(c3cccc(C(F)(F)F)c3)CC2)CCCCC1 (stereo not given) [terciprazine]
inactive: 1 nM 0.45% | 8.33 nM -1.84% | 100 nM -0.67% | 833.33 nM 3.5% | 10000 nM -3.3%

C=CC1=C(C)C2=CC3=NC(=C(CC(=O)O)C4=NC(=C(C)C4=C(O)O)C=c4[nH]c(c(C)c4CC)=CC1=N2)C(CCC(=O)O)C3C (stereo not given) [chlorophyllin]
inactive: 1 nM -0.57% | 8.33 nM -1.3% | 100 nM -0.92% | 833.33 nM -4.38% | 10000 nM -10.6%

CCc1c(C(=O)C(N)=O)c2c(OCC(=O)O)cccc2n1Cc1ccccc1 [varespladib]
inactive: 1 nM 2.9% | 8.33 nM -0.54% | 100 nM 1.35% | 833.33 nM 1.32% | 10000 nM 0.87%

OC[C@H]1O[C@H](O[C@H]2[C@H](O)[C@@H](O)[C@H](O)O[C@@H]2CO)[C@H](O)[C@@H](O)[C@@H]1O [D-(+)-maltose]
inactive: 1 nM -1.05% | 8.33 nM -1.49% | 100 nM -0.09% | 833.33 nM -1.17% | 10000 nM -3.27%

CCCn1c(=O)c2nc(C34CC5CC(CC3C5)C4)[nH]c2n(CCC)c1=O
inactive: 1 nM 1.22% | 8.33 nM -0.55% | 100 nM 2.44% | 833.33 nM 2.31% | 10000 nM 1.25%

CC(=O)N(CC(O)CN(C(C)=O)c1c(I)c(C(=O)NCC(O)CO)c(I)c(C(=O)NCC(O)CO)c1I)c1c(I)c(C(=O)NCC(O)CO)c(I)c(C(=O)NCC(O)CO)c1I (stereo not given) [iodixanol]
inactive: 1 nM -1.14% | 8.33 nM 3.23% | 100 nM 2.34% | 833.33 nM -0.66% | 10000 nM -1.88%

CC1(C)CCC(C)(C)c2cc(C3(c4ccc5cc(C(=O)O)ccc5c4)SCCS3)ccc21
inactive: 1 nM -0.61% | 8.33 nM 2.69% | 100 nM 1.81% | 833.33 nM 1.35% | 10000 nM 2.66%

C[C@]12CCC(=O)C=C1C=C[C@@H]1[C@@H]2CC[C@@]2(C)[C@H]1CC[C@@]21CCC(=O)O1 [canrenone]
inactive: 1 nM -1.44% | 8.33 nM -1.41% | 100 nM -2.85% | 833.33 nM -2.53% | 10000 nM 6.34%
